Compounds without any hit were thinned out: in the full panel of roughly 83,000, 20% have a hit.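 Cell lines were cultured in 96-well plates, exposed to a single compound concentration, and assessed for percent growth 48 hours later.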 Activity calls are given as the source filed them. How the source made its calls: active means growth percent below 10; inactive means the rest.
Assays:
Test in all cases: NCI-60 one-dose screen, 48 h (100 = growth as untreated, 0 = no growth, -100 = all killed)
Settings in all cases: 10 µM unless noted
[1] = system: BT-549 breast
[2] = system: MDA-MB-435 melanoma
[3] = system: SW-620 colon
[4] = system: MCF7 breast
[5] = system: HCT-116 colon
[6] = system: HCC-2998 colon
[7] = system: KM12 colon

Measured: growth

N#Cc1c(N)[nH]c(S)c1C#N
inactive: [1] 99.4% | [2] 98.4% | [3] 107% | [4] 92.1% | [5] 97.9% | [6] 95.6% | [7] 116%

Cc1[nH]n(C(N)=S)c(=O)c1N=Nc1ccc(F)c(Cl)c1
inactive: [1] 143% | [2] 107% | [3] 111% | [4] 103% | [5] 95.5% | [6] 95.7% | [7] 90%

CC(=O)c1cc(C(=O)c2ccc3c(c2)Sc2ccccc2N3)c2c(C)cc(C)cn12
inactive: [1] 28.5% | [3] 20.8% | [4] 15.1% | [6] 18% | [7] 11.1%
active: [2] -22.1% | [5] 3.76%

Cc1nn(-c2ccc(Cl)cc2)c2nc3c(nc12)C(=O)C(=O)c1ccccc1-3
inactive: [1] 92.1% | [2] 97.7% | [3] 67.2% | [4] 49.7% | [5] 80.2% | [6] 66.6% | [7] 61.9%

Cc1cc(C(C)(C)C)cc(C)c1CC1=NCCN1
inactive: [1] 98.3% | [2] 100% | [3] 108% | [4] 113% | [5] 112% | [6] 96.4% | [7] 103%

Cc1ccc2c(c1)O/C(=C\c1ccc([N+](=O)[O-])o1)C2=O
active: [2] -8.75% | [3] -56.5% | [4] 9.48% | [5] -47.7%
inactive: [1] 25.9% | [6] 64.3% | [7] 86%

O=C1CCCN1C1CCN(Cc2cc3ccccc3[nH]c2=O)c2ccccc21 (configuration not stated)
inactive: [1] 98.2% | [2] 93.5% | [3] 96.3% | [4] 92.8% | [5] 82.6% | [6] 96.4% | [7] 98.1%

Cc1nnc(Nc2ccc(NC(=O)Nc3ccc(Cl)cc3)cc2)c2ccccc12
active: [2] -40% | [5] 7.67%
inactive: [1] 11.4% | [3] 20.3% | [4] 24.9% | [6] 40.5% | [7] 14.1%

CCC(=O)Nc1ccccc1C#C/C=C\C#Cc1ccccc1C(F)(F)F
active: [2] 0.785%
inactive: [1] 39.9% | [3] 29.7% | [4] 33.2% | [5] 41% | [6] 70.6% | [7] 41.5%

COc1cccc2c1O/C(=C\c1c([N+](=O)[O-])ncn1C)C2=O
inactive: [1] 98% | [2] 91.6% | [3] 105% | [4] 88.4% | [5] 83.3% | [6] 105% | [7] 105%

COC(=O)CCC1=C(C)C(C)=N/C1=C\c1[nH]c(-c2ccc[nH]2)cc1OC
inactive: [1] 29.2% | [6] 12.5% | [7] 12.7%
active: [2] -5.95% | [3] 7.46% | [4] 4.8% | [5] -59.8%

S=C(Nc1ccc(C2=NCCN2)cc1)Nc1ccc(C2=NCCN2)cc1
inactive: [1] 87.9% | [2] 102% | [3] 107% | [4] 103% | [5] 107% | [6] 104% | [7] 101%

CC[C@]1(O)CC2CN(CCc3c([nH]c4ccccc34)[C@@](C(=O)OC)(c3cc4c(cc3OC)N(C)[C@H]3[C@@](O)(C(=O)OC)[C@H](OC(C)=O)[C@]5(CC)C=CCN6CC[C@]43[C@@H]65)C2)C1 (some centres not stated)
active: [2] -17.8% | [4] 8.22% | [5] 1.69% | [6] -23.4% | [7] -7.67%
inactive: [1] 34.2% | [3] 21.6%

CC(C)c1ccc(C(=O)Nc2sc3c(CN(C)C)c(O)ccc3c2C(N)=O)cc1
inactive: [1] 64.4% | [2] 63%
active: [3] -37.8% | [4] -16.2% | [5] -46.5% | [6] -54.6% | [7] 6.38%

CCn1c2c(c3ccccc31)SC1c3cccn3CCN1C2=S (configuration not stated)
inactive: [1] 140% | [2] 91.5% | [3] 95.2% | [4] 53.8% | [5] 98.2% | [6] 99.6% | [7] 96.4%

O=Cc1c[nH]c2ccc(NC(=O)OCc3ccccc3)cc12
inactive: [1] 21.4% | [2] 115% | [3] 121% | [4] 100% | [5] 98.9% | [6] 96.2% | [7] 123%

CC1SC(c2c(Cl)cccc2Cl)N(NC(=O)c2[nH]c3ccc(F)cc3c2-c2ccccc2)C1=O (configuration not stated)
inactive: [1] 75.7% | [2] 61.9% | [3] 17% | [4] 42.3% | [6] 11.2% | [7] 46.4%
active: [5] -43.8%

CN(CC(=O)Nc1nc2ccccc2[nH]1)S(=O)(=O)c1ccc(Cl)cc1
inactive: [1] 99.2% | [2] 91.2% | [3] 67.5% | [4] 40.9% | [5] 72.8% | [6] 91.3% | [7] 105%

Cc1cc(O)c2c(c1)C[C@H]1[C@@H]3CC[C@H]4CC(=O)CC[C@]4(C)[C@H]3CC(=O)[C@]21C
inactive: [1] 91.4% | [2] 91.1% | [3] 103% | [4] 95.6% | [5] 77.1% | [6] 87.9% | [7] 81.2%

COc1ccc(-c2c(-c3cc(OC)c(OC)c(OC)c3)noc2N)cc1
inactive: [1] 13.2% | [3] 21.7% | [4] 17.1% | [6] 17.4%
active: [2] -6.19% | [5] 8.77% | [7] 7.28%

COc1ccc2c(c1)C(=O)c1c-2c(=O)n(CCCCCCC(=O)NO)c2ccccc12
inactive: [1] 23.4% | [7] 10.9%
active: [2] -14.1% | [3] -27.4% | [4] 5.92% | [5] -55.8% | [6] -39.6%

COc1ccc(-c2nn(-c3cccc(Cl)c3)cc2C2CC(c3ccccc3)=NN2C(C)=O)cc1 (configuration not stated)
inactive: [1] 74.7% | [2] 88.5% | [3] 73.6% | [4] 68% | [5] 60.9% | [6] 95.4% | [7] 96.4%

Cc1nn(-c2ccccc2)c2nc3c(nc12)C(=O)CCC3
inactive: [1] 90.9% | [2] 98.1% | [3] 105% | [4] 84.9% | [5] 91.6% | [6] 92% | [7] 87.1%

Oc1[nH]c2ccccc2c1/C=c1/ccc2c(c1)N=C(c1cc(F)cc(F)c1)N=2
inactive: [1] 40.4% | [2] 25.2% | [3] 36.4% | [4] 25.1% | [5] 28.7% | [6] 81.1% | [7] 34%

O=[N+]([O-])c1ccc(Oc2cccc(C(F)(F)F)c2)c([N+](=O)[O-])c1
active: [1] 3.1% | [2] -16.6% | [5] 3.46%
inactive: [3] 13.5% | [4] 112% | [6] 92.5% | [7] 86.2%

C[n+]1ccc(C#N)c2ccccc21
inactive: [1] 102% | [2] 95.8% | [3] 90.6% | [4] 87.5% | [5] 80% | [6] 114% | [7] 100%

COc1ccc(C(=O)C(C)Br)cc1OC (configuration not stated)
inactive: [1] 94.3% | [2] 87.4% | [3] 40.8% | [4] 84.4% | [5] 52.2% | [6] 101% | [7] 93.3%

NCCCc1nnc(CCC(=O)c2nc3ccccc3[nH]2)o1
inactive: [1] 103% | [2] 105% | [3] 108% | [4] 91.4% | [5] 100% | [6] 98.1% | [7] 115%

CCOc1nc(-c2ccccc2)cc2c(O)c(C(=O)n3nc(C)cc3C)[nH]c(=O)c12
inactive: [1] 99.9% | [2] 112% | [3] 115% | [4] 101% | [5] 101% | [6] 112% | [7] 106%

Cc1ccc(NC(=O)Nc2ccc(-c3cccnc3)cc2N2CCC(CO)CC2)cc1
inactive: [1] 25.2% | [3] 20.3% | [6] 14.1% | [7] 20.1%
active: [2] 4.25% | [4] 9.77% | [5] 8.43%

COc1ccc2[nH]cc(/C=C3/C(=O)Nc4ccc(F)cc43)c2c1
inactive: [1] 134% | [2] 93.8% | [3] 101% | [4] 56.3% | [5] 86% | [6] 93% | [7] 27%

OC(CCC(O)(c1ccccc1)c1ccccc1)(c1ccccc1)c1ccccc1
inactive: [1] 121% | [2] 69.9% | [3] 69.6% | [4] 87.3% | [5] 80.5% | [6] 83.4% | [7] 75%

Cc1ccc(C(O)C2=CC(=O)c3ccccc3C2=O)cc1 (configuration not stated)
inactive: [1] 63.1% | [2] 102% | [3] 95% | [4] 87.1% | [5] 91.7% | [6] 101% | [7] 96%

NC(=O)N/N=C/c1ccc(Br)o1
inactive: [1] 104% | [2] 113% | [3] 114% | [4] 95.4% | [5] 105% | [6] 96.5% | [7] 108%

C=C1CC[C@@H]2[C@](C)(COC(C)=O)[C@H](OC(C)=O)CC[C@@]2(C)[C@@H]1CC(Nc1ccc(S(=O)(=O)Nc2cc(C)on2)cc1)C1=CCOC1=O (some centres not stated)
inactive: [1] 27.2% | [2] 35% | [3] 14.7% | [4] 12.3% | [6] 68.3% | [7] 30.5%
active: [5] -1.13%

O=[N+]([O-])c1ccc(N/N=C\c2ccccc2[N+](=O)[O-])nc1
inactive: [1] 101% | [2] 107% | [3] 107% | [4] 88.8% | [5] 102% | [6] 107% | [7] 104%
